Targets with a hit are over-represented here; the source holds about 7,900 in all. About 0.6% of all pairs of compound and target were hits.
How the values were obtained:
Experiment in all cases: log2 fold change, soluble protein after heating vs DMSO (PISA); higher = thermal stabilisation; K562 cells, 10 uM, 30 min; active = over 0.2 and 3.5 SD of the protein, either way, in both replicates (recomputed)
IRAK-1-4 Inhibitor I = compound: C1COCCN1CCN2C3=CC=CC=C3N=C2NC(=O)C4=CC(=CC=C4)[N+](=O)[O-] [IRAK-1-4 Inhibitor I]
Outline: (§1)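 Quantification of soluble protein used TMTpro 16plex LC-MS/MS, with channel sums equalised. Samples were the supernatant after 21,000xg for 90 min of pooled aliquots from K562 cells (2×10^6 cells/mL) treated with 10 μM compound for 30 min, heated for 3 min over 48°C-58°C, and extracted in PBS with 0.5% NP-40 at 4°C. Values, from duplicates, describe thermal stability against control samples on a log2 fold-change scale.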

[1] = compound: CC(=O)c1cnc2ccc(-c3cc(Cl)c(O)c(Cl)c3)nc2c1N[C@H]1CC[C@H](CN(C)C)CC1
Outline: as §1

ralimetinib = compound: CC(C)(C)Cn1c(N)nc2ccc(-c3[nH]c(C(C)(C)C)nc3-c3ccc(F)cc3)nc21 [ralimetinib]
Outline: as §1

[2] = compound: CC(C)(O)CC(=O)NCCn1ccc2ncnc(Nc3ccc(Oc4cccc(C(F)(F)F)c4)c(Cl)c3)c21
Outline: as §1

[3] = compound: CC(C)C1=C2N=C(C=C(N2N=C1)NCC3=CC=CC=C3)NCCCCCCN
Outline: as §1

[4] = compound: CC(C)C[C@@H](C=O)NC(=O)[C@H](CC(C)C)NC(=O)[C@H](CC(C)C)NC(=O)OCc1ccccc1
Outline: as §1

pinometostat = compound: CC(C)N(C[C@H]1O[C@@H](n2cnc3c(N)ncnc32)[C@H](O)[C@@H]1O)[C@H]1C[C@@H](CCc2nc3cc(C(C)(C)C)ccc3[nH]2)C1 [pinometostat]
Outline: as §1

[5] = compound: CC1=C(C(CC(=O)N1)C2=CC=C(C=C2)C(F)(F)F)C(=O)NC3=C(C=C4C(=C3)C=NN4)F
Outline: as §1

[6] = compound: CC1=C(C2=C(C=C1)C(=O)C3=CC=CC=C3N2CCCN)C
Outline: as §1

[7] = compound: CC1=C(C=C(C=C1)NC(=O)C2=CC(=CC=C2)C(C)(C)C#N)NC3=CC4=C(C=C3)N=CN(C4=O)C
Outline: as §1

[8] = compound: CC1=C(C=C(C=C1)NC(=O)C2=CC(=CC=C2)N(C)C)NC(=O)C3=CC=C(C=C3)O
Outline: as §1

[9] = compound: CC1=CC=C(C=C1)SC2=C3C=C(SC3=CN=C2)C(=O)N
Outline: as §1

[10] = compound: CC1=NC(=CC=C1)C2=C(N=C(N2)C(C)(C)C)C3=CC4=NC=CN=C4C=C3
Outline: as §1

Nexturastat A = compound: CCCCN(Cc1ccc(C(=O)NO)cc1)C(=O)Nc1ccccc1 [Nexturastat A]
Outline: as §1

vemurafenib = compound: CCCS(=O)(=O)Nc1ccc(F)c(C(=O)c2c[nH]c3ncc(-c4ccc(Cl)cc4)cc23)c1F [vemurafenib]
Outline: as §1

[11] = compound: CCCS(=O)(=O)Nc1ccc(F)c(C(=O)c2c[nH]c3ncc(Cl)cc23)c1F
Outline: as §1

[12] = compound: CCCc1cc(C)[nH]c(=O)c1CNC(=O)c1cc(-c2ccnc(N3CCN(C)CC3)c2)cc2c1cnn2C(C)C
Outline: as §1

givinostat = compound: CCN(CC)Cc1ccc2cc(COC(=O)Nc3ccc(C(=O)NO)cc3)ccc2c1 [givinostat]
Outline: as §1

barasertib = compound: CCN(CCCOc1ccc2c(Nc3cc(CC(=O)Nc4cccc(F)c4)[nH]n3)ncnc2c1)CCOP(=O)(O)O [barasertib]
Outline: as §1

ibrutinib = compound: C=CC(=O)N1CCC[C@@H](n2nc(-c3ccc(Oc4ccccc4)cc3)c3c(N)ncnc32)C1 [ibrutinib]
Outline: as §1

Measured: log2 fold change

PKM (UniProt P14618)
inactive: IRAK-1-4 Inhibitor I 0.012 | [1] -0.011 | ralimetinib -0.018 | [2] -0.02 | [3] 0.079 | [4] -0.013 | pinometostat -0.033 | [5] 0.021 | [6] 0.036 | [7] -0.013 | [8] -0.005 | [9] 0.001 | [10] 0.014 | Nexturastat A -0.054 | vemurafenib -0.012 | [11] -0.01 | [12] -0.023 | givinostat 0 | barasertib -0.011

PPP2R5B (UniProt Q15173)
Chain of UniProt Q15173 (Q15173 whole entry, looked up): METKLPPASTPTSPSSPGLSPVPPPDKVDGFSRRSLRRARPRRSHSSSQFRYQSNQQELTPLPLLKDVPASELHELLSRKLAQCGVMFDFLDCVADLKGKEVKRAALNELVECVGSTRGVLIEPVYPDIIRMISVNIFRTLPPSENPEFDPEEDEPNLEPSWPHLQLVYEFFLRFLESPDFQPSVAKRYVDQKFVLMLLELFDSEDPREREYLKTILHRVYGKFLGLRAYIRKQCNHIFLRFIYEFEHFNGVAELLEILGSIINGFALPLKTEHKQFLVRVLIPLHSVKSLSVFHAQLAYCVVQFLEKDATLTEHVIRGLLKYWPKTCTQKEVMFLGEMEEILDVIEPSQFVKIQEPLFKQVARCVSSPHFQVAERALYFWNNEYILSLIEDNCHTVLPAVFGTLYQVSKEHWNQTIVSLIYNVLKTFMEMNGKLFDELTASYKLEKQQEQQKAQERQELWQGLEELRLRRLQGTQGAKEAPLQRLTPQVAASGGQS
inactive: ibrutinib -0.083 | [1] 0.165 | [3] 0.092 | [5] 0.037 | [9] -0.131 | vemurafenib -0.104 | [11] 0.104 | [12] -0.013 | givinostat 0.083 | barasertib 0.009

PRKX (UniProt P51817)
Chain of UniProt P51817 (P51817 whole entry, looked up): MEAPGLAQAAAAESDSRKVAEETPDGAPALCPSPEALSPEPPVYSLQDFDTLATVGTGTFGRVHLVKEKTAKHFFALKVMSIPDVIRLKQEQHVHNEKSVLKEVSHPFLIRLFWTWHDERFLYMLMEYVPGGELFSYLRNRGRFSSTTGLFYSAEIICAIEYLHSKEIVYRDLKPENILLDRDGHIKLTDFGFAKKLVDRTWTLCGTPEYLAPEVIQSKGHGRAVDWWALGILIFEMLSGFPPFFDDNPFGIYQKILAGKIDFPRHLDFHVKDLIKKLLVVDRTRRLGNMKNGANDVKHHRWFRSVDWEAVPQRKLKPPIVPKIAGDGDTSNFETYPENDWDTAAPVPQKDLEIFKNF
inactive: ibrutinib -0.005 | [3] -0.274 | [12] -0.103 | givinostat 0.036 | barasertib 0.126

PAN2 (UniProt Q504Q3)
Chain of UniProt Q504Q3 (Q504Q3 whole entry, looked up): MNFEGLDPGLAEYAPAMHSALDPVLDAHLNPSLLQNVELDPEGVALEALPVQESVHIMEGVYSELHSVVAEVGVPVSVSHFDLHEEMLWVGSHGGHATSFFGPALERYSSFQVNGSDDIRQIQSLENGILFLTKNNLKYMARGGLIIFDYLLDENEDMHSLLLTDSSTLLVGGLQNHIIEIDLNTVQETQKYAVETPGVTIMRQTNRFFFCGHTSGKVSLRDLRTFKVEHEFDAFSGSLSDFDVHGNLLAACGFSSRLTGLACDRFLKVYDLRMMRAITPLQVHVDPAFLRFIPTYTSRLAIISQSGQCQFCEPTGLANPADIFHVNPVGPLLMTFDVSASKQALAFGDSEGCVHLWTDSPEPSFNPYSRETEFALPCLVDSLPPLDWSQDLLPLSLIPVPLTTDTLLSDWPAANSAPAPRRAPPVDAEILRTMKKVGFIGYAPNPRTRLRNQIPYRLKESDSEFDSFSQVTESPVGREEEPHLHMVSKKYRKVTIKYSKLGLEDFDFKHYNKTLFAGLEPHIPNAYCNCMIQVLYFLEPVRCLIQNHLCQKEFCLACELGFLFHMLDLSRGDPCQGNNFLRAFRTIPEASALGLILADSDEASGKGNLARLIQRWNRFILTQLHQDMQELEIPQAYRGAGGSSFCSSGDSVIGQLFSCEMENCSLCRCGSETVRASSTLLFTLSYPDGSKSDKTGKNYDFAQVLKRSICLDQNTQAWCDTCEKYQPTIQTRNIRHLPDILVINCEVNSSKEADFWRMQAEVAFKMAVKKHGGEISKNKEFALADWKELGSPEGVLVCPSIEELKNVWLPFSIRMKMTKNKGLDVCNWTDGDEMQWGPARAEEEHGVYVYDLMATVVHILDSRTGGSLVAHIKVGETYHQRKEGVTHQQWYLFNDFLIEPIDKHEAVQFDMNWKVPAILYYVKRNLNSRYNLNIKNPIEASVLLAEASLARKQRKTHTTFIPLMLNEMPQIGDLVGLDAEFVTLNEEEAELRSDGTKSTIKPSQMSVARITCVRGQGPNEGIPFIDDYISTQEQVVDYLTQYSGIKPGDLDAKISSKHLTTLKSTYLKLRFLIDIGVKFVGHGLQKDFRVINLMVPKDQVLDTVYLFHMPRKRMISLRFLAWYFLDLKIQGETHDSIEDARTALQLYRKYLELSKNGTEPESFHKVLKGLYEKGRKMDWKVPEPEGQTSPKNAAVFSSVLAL
inactive: ibrutinib -0.134 | [5] 0.099 | vemurafenib -0.128 | barasertib 0.088

PCBP2 (UniProt F8VZX2)
inactive: IRAK-1-4 Inhibitor I -0.177 | ibrutinib 0.212 | ralimetinib -0.004 | [3] -0.127 | [4] 0.138 | pinometostat 0.136 | [5] 0.128 | [8] -0.14 | [10] 0.005 | [12] -0.098 | givinostat 0.009 | barasertib -0.173

PRR14L (UniProt Q5THK1)
Chain of UniProt Q5THK1 (Q5THK1 whole entry, looked up): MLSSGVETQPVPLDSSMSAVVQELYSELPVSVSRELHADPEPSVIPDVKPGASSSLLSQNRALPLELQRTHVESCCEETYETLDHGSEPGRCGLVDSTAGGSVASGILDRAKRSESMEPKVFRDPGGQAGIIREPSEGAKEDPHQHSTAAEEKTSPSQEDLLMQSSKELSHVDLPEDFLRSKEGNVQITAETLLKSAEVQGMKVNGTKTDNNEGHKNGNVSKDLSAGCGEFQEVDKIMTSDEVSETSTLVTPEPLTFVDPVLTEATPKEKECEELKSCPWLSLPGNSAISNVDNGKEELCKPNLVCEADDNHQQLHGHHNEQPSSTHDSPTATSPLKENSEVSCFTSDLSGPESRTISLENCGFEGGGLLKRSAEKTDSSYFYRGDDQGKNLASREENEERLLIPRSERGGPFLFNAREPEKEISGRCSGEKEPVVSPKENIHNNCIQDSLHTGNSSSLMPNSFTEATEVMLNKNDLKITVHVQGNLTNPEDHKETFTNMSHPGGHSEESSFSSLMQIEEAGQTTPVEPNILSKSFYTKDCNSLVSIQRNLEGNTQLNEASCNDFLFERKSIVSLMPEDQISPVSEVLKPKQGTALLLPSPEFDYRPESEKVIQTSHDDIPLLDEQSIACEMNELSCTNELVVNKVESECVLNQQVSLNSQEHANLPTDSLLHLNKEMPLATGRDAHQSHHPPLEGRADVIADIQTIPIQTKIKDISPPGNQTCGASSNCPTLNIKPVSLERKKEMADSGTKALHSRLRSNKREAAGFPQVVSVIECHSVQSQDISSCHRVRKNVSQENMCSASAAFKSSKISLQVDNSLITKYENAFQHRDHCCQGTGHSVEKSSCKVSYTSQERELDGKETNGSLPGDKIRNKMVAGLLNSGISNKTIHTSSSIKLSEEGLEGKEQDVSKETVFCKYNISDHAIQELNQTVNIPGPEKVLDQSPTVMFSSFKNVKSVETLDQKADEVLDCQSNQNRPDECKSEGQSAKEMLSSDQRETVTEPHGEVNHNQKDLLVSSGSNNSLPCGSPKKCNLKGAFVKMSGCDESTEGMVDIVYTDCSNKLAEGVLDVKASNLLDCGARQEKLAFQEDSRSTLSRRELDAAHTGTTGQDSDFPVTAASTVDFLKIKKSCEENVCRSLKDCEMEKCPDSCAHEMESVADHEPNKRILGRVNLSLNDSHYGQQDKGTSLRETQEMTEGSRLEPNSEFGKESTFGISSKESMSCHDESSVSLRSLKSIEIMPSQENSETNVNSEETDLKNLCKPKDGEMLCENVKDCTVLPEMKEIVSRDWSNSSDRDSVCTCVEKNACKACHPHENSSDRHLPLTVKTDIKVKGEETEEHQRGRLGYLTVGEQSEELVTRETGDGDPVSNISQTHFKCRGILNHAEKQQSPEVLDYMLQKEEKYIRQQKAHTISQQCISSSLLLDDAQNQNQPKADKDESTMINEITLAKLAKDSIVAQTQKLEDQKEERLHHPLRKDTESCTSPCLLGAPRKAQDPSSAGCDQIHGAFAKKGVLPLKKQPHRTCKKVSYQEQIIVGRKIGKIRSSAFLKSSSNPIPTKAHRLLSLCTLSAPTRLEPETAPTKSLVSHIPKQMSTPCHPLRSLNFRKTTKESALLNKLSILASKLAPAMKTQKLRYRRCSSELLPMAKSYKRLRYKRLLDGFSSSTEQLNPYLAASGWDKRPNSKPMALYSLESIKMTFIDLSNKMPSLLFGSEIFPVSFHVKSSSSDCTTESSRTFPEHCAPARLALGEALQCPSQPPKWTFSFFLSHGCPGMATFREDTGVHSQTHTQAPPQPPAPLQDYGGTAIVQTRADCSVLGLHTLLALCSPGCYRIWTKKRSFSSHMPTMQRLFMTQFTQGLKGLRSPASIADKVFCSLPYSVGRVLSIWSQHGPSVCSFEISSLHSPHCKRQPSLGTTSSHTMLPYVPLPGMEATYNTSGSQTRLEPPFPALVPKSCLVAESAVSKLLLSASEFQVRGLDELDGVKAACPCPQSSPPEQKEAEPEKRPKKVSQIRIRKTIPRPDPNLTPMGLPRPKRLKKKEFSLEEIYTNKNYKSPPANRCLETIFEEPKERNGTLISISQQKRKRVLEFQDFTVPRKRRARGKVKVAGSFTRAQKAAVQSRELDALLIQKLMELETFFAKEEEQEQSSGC
active: vemurafenib -0.62
inactive: [1] -0.104 | [5] 0.015 | [6] 0.008 | [9] -0.039 | [11] -0.038

PSMA3 (UniProt H0YJ03)
inactive: IRAK-1-4 Inhibitor I 0.023 | [1] 0.052 | ralimetinib 0.14 | [4] 0.067 | pinometostat 0.061 | [6] 0.046 | [8] 0.019 | [9] 0.019 | [10] -0.194 | vemurafenib -0.145 | [11] -0.134

PSMD8 (UniProt K7ERW6)
inactive: IRAK-1-4 Inhibitor I 0.018 | pinometostat 0.001 | [6] 0.037 | [10] -0.283 | vemurafenib -0.236

PTP4A3 (UniProt O75365)
Chain of UniProt O75365 (O75365 whole entry, looked up): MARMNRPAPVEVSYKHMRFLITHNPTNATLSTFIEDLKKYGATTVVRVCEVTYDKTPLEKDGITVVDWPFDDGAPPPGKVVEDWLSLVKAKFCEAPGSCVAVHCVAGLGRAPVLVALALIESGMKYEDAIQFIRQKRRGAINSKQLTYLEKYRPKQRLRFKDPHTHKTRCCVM
inactive: ibrutinib 0.079 | vemurafenib 0.207 | barasertib -0.01

PEX5 isoform 4 (UniProt P50542)
inactive: [1] -0.035 | ralimetinib 0.145 | [2] 0.038 | [3] 0.066 | [4] 0.123 | [6] -0.072 | [7] 0.089 | [8] -0.018 | Nexturastat A 0.145 | vemurafenib -0.066 | givinostat 0.127

PSMC3 (UniProt E9PLG2)
inactive: IRAK-1-4 Inhibitor I -0.064 | ibrutinib -0.051 | [2] 0.167 | pinometostat -0.1 | [6] -0.155 | [7] -0.381 | [10] -0.217 | Nexturastat A 0.04 | vemurafenib -0.157 | [12] -0.08 | barasertib 0.02

PTPA (UniProt A6PVN8)
inactive: ibrutinib 0.063 | [1] -0.241 | ralimetinib -0.07 | [2] -0.052 | [3] 0.122 | [4] -0.002 | [5] 0.026 | [6] -0.104 | [7] 0.062 | [8] -0.128 | [9] -0.15 | Nexturastat A -0.038 | vemurafenib -0.065 | [11] -0.11 | [12] 0.038 | barasertib 0.01
active: givinostat -0.857

PSMC1 (UniProt G3V4X1)
inactive: [3] -0.089 | [5] 0.029 | [9] -0.384 | [11] -0.154 | givinostat 0.095

PPP1R12C (UniProt Q9BZL4)
inactive: ibrutinib -0.024 | ralimetinib -0.028 | [2] 0.045 | [3] -0.126 | [4] -0.041 | [5] -0.291 | [6] -0.157 | [7] -0.048 | [8] 0.027 | [9] 0.124 | Nexturastat A 0.154 | vemurafenib -0.023 | [11] 0.265 | [12] 0.04 | givinostat 0.089 | barasertib 0.112

PMVK (UniProt Q15126)
Chain of UniProt Q15126 (Q15126 whole entry, looked up): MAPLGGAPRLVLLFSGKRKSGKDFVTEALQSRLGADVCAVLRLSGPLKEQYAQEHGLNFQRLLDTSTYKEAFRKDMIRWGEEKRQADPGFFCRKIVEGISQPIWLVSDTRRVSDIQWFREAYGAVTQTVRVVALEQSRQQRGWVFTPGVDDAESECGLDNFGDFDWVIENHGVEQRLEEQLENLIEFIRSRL
inactive: ibrutinib -0.039 | [1] -0.069 | [2] -0.072 | [3] -0.195 | [5] 0.15 | [6] 0.061 | [7] 0.006 | Nexturastat A 0.085 | vemurafenib -0.041 | [12] 0.016 | givinostat -0.068 | barasertib 0.014

PMS2CL (UniProt Q68D20)
Chain of UniProt Q68D20 (Q68D20 whole entry, looked up): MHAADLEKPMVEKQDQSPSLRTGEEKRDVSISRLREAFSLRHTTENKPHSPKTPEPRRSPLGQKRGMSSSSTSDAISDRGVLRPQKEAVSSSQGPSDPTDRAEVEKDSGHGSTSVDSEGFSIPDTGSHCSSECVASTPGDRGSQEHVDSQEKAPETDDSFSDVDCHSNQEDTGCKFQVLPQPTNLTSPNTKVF
inactive: ralimetinib -0.21 | [2] -0.042 | [4] -0.258 | [5] 0.231 | [8] 0.089 | Nexturastat A -0.109 | [12] 0.129

PIM1 isoform 2 (UniProt P11309)
inactive: [12] -0.566

POLB (UniProt P06746)
inactive: ralimetinib 0.14 | [2] -0.222 | [3] 0.091 | [4] 0.143 | [5] -0.168 | [6] 0.175 | [7] 0.086 | [8] -0.211 | [9] 0.009 | Nexturastat A 0.189 | [11] 0.178 | givinostat -0.026
